This note sets out measurements from PubChem BioAssay (Tox21).

Assay [1] can be described thus: qHTS assay to identify small molecule agonists of the estrogen receptor alpha (ER-alpha) signaling pathway in the presence of an antagonist - cell viability counter screen (AID 1259386). For activity change, negative = cytotoxicity: series mostly up to about 92 µM.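 Note: cells exposed to compounds for 22 h at 37 °C before the viability read; nearly all actives have a fitted effect of over 30% in size.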 Note: potency is the fitted concentration of half-maximal effect. A digest of the protocol: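 Viability counter screen using VM7Luc4E2 (full-length ER-alpha, four ERE-luciferase). The cells were treated with compounds alongside ICI-182,780 10.0nM for 22hr, and live-cell protease fluorescence was quantified with CellTiter-Fluor.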

The target in assay [2] is Progesterone receptor (Homo sapiens) (UniProt P06401). The experiment in a line: qHTS assay to identify small molecule agonists of the progesterone receptor (PR) signaling pathway (AID 1346784; calls by dose curve; note: nearly all actives have a fitted effect of over 30% in size). In outline:
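Compounds were tested for PR agonism in HEK 293T cells bearing a beta-lactamase gene under UAS control. Treatment lasted 16 hr at 37C; signal came from fluorescence of a FRET substrate.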

A short description of assay [3]: qHTS assay to identify small molecule antagonists of the progesterone receptor (PR) signaling pathway - cell viability counter screen (AID 1346798). For activity change, negative = cytotoxicity: series mostly up to about 92 µM. Note: nearly all actives have a fitted effect of over 50% in size. Note: potency is the fitted concentration of half-maximal effect. In outline: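 Following a 4 hr attachment, PR-UAS-bla HEK293T cells in charcoal-stripped FBS medium were exposed to compounds with R5020 for 16 hr; CellTiter-Glo was added and luminescence read after 30 min at room temperature.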

Assay [4] can be described thus: qHTS assay to identify small molecule antagonists of the TGF-beta/Smad signaling pathway - cell viability counter screen (AID 1346824). Note: nearly all actives have a fitted effect of over 50% in size. Note: potency is the fitted concentration of half-maximal effect. In outline: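 SBE-bla HEK 293T cells, incubated overnight, then compound plus 0.25 ng/mL TGF-beta1 (stock added) for 5 hr at 37 C. Viability was read in the same wells by CellTiter-Glo luminescence after 30 min at room temperature.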

Assay [5] in a line: qHTS assay to identify small molecule agonists of the TGF-beta/Smad signaling pathway - cell viability counter screen (AID 1346829). For activity change, negative = cytotoxicity: top concentration of the series differs between compounds. Note: nearly all actives have a fitted effect of over 45% in size. Note: potency is the fitted concentration of half-maximal effect. A digest of the protocol: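 SBE-bla HEK 293T cells plated overnight, compound exposure 5 hr at 37 C. Viability read in the same wells by CellTiter-Glo luminescence after 30 min at room temperature, following the beta-lactamase read.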
Assay [6] is described as follows: Human pregnane X receptor (PXR) small molecule agonists, qHTS cell viability counter screen (AID 1346977). Note: nearly all actives have a fitted effect of over 50% in size. Note: potency is the fitted concentration of half-maximal effect. In outline:
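Tox21 qHTS format; PXR-Luc HepG2, 2,000/well, charcoal-stripped FBS 5%. Cpd exposure 24hr. Read: CellTiter-Fluor fluorescence, multiplexed with luciferase.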

Assay [7] is described as follows: Caspase-3/7 induction in HepG2 cells by small molecules, qHTS assay (AID 1346978). Note: nearly all actives have a fitted effect of over 15% in size. In outline:
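Wild-type HepG2 cells, 2,000/well, settled 5 hr at 37 C and 5% CO2, then compound-treated for 17 hr; caspase-3/7 activity read by luminescent Caspase-Glo 3/7 after 30 min at room temperature.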

Assay [8] in a line: Caspase-3/7 induction in CHO-K1 cells by small molecules, qHTS cell viability counter screen (AID 1346979). Note: nearly all actives have a fitted effect of over 35% in size. Note: potency is the fitted concentration of half-maximal effect. A digest of the protocol:
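CellTiter-Fluor viability check, qHTS format: wild-type CHO-K1, 16hr compound treatment, 1hr reagent incubation, fluorescence read.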

The nature of assay [9]: Caspase-3/7 induction in CHO-K1 cells by small molecules, qHTS assay (AID 1346980). Note: nearly all actives have a fitted effect of over 15% in size. In outline: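 Wild-type CHO-K1 cells exposed to compounds for 17hr at 37 C, 5% CO2. Caspase-3/7 activity then measured by Caspase-Glo 3/7 luminescence after 30min at room temperature.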
Assay [10] can be described thus: Caspase-3/7 induction in HepG2 cells by small molecules, qHTS cell viability counter screen (AID 1346981). For activity change, negative = cytotoxicity: series mostly up to about 92 µM. Note: nearly all actives have a fitted effect of over 30% in size. Note: potency is the fitted concentration of half-maximal effect. In outline:
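Viability determined by CellTiter-Fluor fluorescence in HepG2 wells also used for the luminescent Caspase-Glo 3/7 read. Compounds were present for 16 hr at 37 C, 5% CO2 before reagent addition.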

For assay [11], the target named is Nuclear receptor subfamily 1 group I member 2 (Homo sapiens) (UniProt O75469). The experiment in a line: Human pregnane X receptor (PXR) small molecule agonists, qHTS assay (AID 1346982). Note: nearly all actives have a fitted effect of over 35% in size. Note: potency is the fitted concentration of half-maximal effect. In outline:
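Compound-induced hPXR transactivation of a CYP3A4 luciferase reporter was scored in HepG2 PXR-Luc cells over 24 hr at 37 C, 5% CO2, by luminescence.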

Assay [12] deals with Nuclear receptor subfamily 1 group I member 2 (Rattus norvegicus) (UniProt Q9R1A7). The experiment in a line: Rat pregnane X receptor (rPXR) activation by small molecules, qHTS assay (AID 1346983). Note: nearly all actives have a fitted effect of over 20% in size. Particulars: rPXR luciferase reporter cells, One-Glo luminescence, 24 h; stronger effect = higher value. In outline: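 Cell-based rPXR activation assay: rPXR cells, 2,000 per well, rested 5hr at 37 C, then exposed to compounds in DMSO for 24 hr at 37 C. Luciferase activity read by One-Glo luminescence after 30 min at room temperature.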
Chain of Nuclear receptor subfamily 1 group I member 2 (Rattus norvegicus) (Q9R1A7 whole entry, looked up): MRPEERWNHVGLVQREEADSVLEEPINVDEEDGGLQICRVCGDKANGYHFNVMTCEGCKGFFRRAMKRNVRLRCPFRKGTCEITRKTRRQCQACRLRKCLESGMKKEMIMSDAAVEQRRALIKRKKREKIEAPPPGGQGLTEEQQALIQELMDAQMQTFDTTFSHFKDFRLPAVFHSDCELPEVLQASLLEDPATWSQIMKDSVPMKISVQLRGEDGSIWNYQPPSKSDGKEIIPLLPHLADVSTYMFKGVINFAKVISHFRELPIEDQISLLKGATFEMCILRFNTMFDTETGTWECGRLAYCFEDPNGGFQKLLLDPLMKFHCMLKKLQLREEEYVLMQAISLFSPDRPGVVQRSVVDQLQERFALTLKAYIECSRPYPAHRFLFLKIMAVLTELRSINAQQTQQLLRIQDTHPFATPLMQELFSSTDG

The target of assay [13] is Nuclear receptor subfamily 1 group I member 2 (Homo sapiens) (UniProt O75469). The experiment in a line: CYP3A4 induction through human pregnane X receptor (PXR) by small molecules, qHTS assay (AID 1346984). Note: nearly all actives have a fitted effect of over 40% in size. A digest of the protocol:
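Readings come from a luciferase reporter: DPX-2 cells, which are HepG2 cotransfected with PXR and a CYP3A4-promoter construct, were exposed to test compounds for 24 h at 37C before One-Glo detection.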

The target is the same in assay [14]. The experiment in a line: Human pregnane X receptor (PXR) activation by small molecules, qHTS assay (AID 1346985). Note: nearly all actives have a fitted effect of over 40% in size. A digest of the protocol:
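DPX-2 cells (HepG2 co-transfected with a PXR response element and a CYP3A4-promoter luciferase construct) were seeded at 2,000 per well, rested 5 hr at 37C, then exposed to DMSO-dissolved compounds for 24 hr. Activation was read as luciferase luminescence.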

The target of assay [15] is Cytochrome P450 2D6 (Homo sapiens) (UniProt P10635). The experiment in a line: Cytochrome P450 Family 2 Subfamily D Member 6 (CYP2D6) small molecule antagonists: luciferase reporter qHTS assay (AID 1671196). Note: nearly all actives have a fitted effect of over 50% in size. Note: potency is the fitted concentration of half-maximal effect. A digest of the protocol: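 Each well received CYP2D6 with its proluciferin substrate and chemical, sat 10 min, then got NADPH regeneration solution for 1 h at room temperature. Luminescence in RLU served as the activity measure.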
Chain of Cytochrome P450 2D6 (Homo sapiens) (P10635 whole entry, looked up): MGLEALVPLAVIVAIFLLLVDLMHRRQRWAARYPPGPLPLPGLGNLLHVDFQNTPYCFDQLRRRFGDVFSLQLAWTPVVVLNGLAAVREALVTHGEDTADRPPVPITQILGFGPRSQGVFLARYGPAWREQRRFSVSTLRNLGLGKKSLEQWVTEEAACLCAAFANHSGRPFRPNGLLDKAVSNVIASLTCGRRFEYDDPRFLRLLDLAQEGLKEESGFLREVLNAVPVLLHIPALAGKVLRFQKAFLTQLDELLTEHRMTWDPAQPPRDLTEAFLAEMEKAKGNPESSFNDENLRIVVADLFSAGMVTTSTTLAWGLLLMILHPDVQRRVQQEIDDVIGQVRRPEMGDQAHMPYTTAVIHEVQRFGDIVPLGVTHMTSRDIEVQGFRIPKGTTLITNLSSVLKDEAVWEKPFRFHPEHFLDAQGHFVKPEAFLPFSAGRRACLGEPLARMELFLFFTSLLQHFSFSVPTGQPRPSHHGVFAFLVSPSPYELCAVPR

Assay [16] is described as follows: qHTS assay to identify small molecule agonists of the progesterone receptor (PR) signaling pathway - cell viability counter screen (AID 1346799; calls by dose curve; note: nearly all actives have a fitted effect of over 45% in size; note: potency is the fitted concentration of half-maximal effect). In outline: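 Here, 3,000 PR-UAS-bla HEK293T cells per well were treated with compounds for 16 hr after a 6 hr preincubation at 37C and 5% CO2; cell viability is the CellTiter-Glo luminescence signal.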
Assay [17] is described as follows: qHTS assay to identify small molecule agonists of the TGF-beta/Smad signaling pathway (AID 1346859; active = well fitted activation curve with a large enough effect in the signal ratio in the repeat runs, not every such curve was filed as active; the % refers to the signal ratio; note: series mostly up to about 77 µM). In outline:
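Each well held 4,000 SBE-bla HEK 293T cells incubated overnight before compound addition; 5 hr later the cleavable FRET substrate went on for 2 hr at room temperature, and fluorescence was read at two emissions.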

For assay [18], the target named is Thyrotropin-releasing hormone receptor (Homo sapiens) (UniProt P34981). The experiment in a line: qHTS assay to identify small molecule antagonists of the thyrotropin-releasing hormone receptor (TRHR) signaling pathway (AID 1346877; active = well fitted inhibition curve with a large enough effect in the repeat runs, not every such curve was filed as active; note: series mostly up to about 51 µM). A digest of the protocol:
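Following an 18 h incubation at 37 °C and a 2 h calcium dye load, TRHR-HEK293 cells were exposed to compound (5 min, room temperature) and challenged with TRH, 1 nM final.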

Assay [19] has the same target. The experiment in a line: qHTS assay to identify small molecule agonists of the thyrotropin-releasing hormone receptor (TRHR) signaling pathway (AID 1346891; calls by dose curve; note: series mostly up to about 58 µM). A digest of the protocol: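 Screening of agonists relied on calcium signalling in HEK293 cells expressing human TRHR: dye loading 2 h at 37 °C preceded compound addition and a 3-min fluorescence time course.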

Assay [20] deals with Progesterone receptor (Homo sapiens) (UniProt P06401). The experiment in a line: qHTS assay to identify small molecule antagonists of the progesterone receptor (PR) signaling pathway (AID 1346795; active = well fitted inhibition curve with a large enough effect in the signal ratio in the repeat runs, not every such curve was filed as active; the % refers to the signal ratio). A digest of the protocol:
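In HEK293T cells bearing the PR-UAS-bla reporter, compound effects on promegestone-driven (1 nM) beta-lactamase expression are assessed after 16 hr using a fluorescent FRET substrate incubated 2 hr at room temperature.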

Several values for one entry are separate records, joined by “and”; a condition that tells them apart may be missing. Equal values may be shown once. Records with an inconclusive call do not appear. Some compounds were tested as several samples or in several runs, with calls that do not always agree. Activity calls are given as the source filed them. Unless noted, calls come from the whole dose curve; as a rule, active = well fitted curve in the direction sought with a large enough effect in the repeat runs; inconclusive = weak or mixed curves; inactive = no such curve, though single readings can be large; an effect the other way counts as inactive or inconclusive.
% is set by controls: 0 for no effect and ±100 for the full control effect.

Chain of Thyrotropin-releasing hormone receptor (Homo sapiens) (P34981 whole entry, looked up): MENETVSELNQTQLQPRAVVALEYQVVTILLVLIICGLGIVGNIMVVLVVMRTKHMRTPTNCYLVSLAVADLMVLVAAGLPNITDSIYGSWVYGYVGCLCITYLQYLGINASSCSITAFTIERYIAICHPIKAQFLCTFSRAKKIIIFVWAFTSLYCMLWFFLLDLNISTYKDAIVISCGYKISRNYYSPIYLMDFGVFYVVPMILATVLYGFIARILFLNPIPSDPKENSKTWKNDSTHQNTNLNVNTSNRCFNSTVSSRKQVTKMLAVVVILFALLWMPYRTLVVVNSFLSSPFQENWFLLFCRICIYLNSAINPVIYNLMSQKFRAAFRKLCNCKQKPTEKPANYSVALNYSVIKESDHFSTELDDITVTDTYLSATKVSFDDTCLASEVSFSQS
Chain of Nuclear receptor subfamily 1 group I member 2 (Homo sapiens) (O75469 whole entry, looked up): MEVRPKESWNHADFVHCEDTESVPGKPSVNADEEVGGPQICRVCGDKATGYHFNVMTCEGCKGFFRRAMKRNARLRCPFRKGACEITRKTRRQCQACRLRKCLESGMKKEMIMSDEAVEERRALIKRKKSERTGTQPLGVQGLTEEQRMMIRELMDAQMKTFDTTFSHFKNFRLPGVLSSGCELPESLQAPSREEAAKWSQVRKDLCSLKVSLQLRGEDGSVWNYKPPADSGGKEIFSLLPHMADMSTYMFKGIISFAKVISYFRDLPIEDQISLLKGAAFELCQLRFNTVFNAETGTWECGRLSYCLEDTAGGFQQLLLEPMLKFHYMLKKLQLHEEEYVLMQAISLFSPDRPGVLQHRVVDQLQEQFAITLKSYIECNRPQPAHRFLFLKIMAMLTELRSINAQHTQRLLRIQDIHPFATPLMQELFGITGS
Chain of Progesterone receptor (Homo sapiens) (P06401 whole entry, looked up): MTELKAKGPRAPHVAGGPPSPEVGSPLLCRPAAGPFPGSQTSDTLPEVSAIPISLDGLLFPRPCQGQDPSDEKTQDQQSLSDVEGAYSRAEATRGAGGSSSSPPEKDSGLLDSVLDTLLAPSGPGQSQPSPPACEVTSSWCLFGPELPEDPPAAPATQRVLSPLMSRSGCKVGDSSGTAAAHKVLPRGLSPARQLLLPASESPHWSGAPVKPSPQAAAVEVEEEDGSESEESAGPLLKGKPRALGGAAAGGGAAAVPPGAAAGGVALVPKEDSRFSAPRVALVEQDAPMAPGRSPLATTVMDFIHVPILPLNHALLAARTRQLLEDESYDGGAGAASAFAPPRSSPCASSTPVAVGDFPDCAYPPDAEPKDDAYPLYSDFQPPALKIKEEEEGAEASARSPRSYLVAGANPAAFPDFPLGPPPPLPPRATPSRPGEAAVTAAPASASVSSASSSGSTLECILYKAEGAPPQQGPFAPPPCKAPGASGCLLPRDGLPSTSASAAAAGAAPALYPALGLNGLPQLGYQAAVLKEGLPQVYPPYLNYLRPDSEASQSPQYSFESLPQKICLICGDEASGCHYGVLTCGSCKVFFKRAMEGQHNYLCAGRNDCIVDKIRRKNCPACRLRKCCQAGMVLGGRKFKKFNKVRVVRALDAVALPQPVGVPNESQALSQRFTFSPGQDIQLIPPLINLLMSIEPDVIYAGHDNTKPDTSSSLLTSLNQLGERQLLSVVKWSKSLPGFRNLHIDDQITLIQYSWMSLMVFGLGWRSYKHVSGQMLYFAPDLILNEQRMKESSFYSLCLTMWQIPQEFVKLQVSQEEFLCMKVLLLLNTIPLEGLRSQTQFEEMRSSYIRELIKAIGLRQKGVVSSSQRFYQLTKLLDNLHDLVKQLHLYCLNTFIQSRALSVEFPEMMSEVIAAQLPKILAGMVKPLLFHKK

Consider `CCCCCCCCCCCCCC[N+](C)(C)C`, for which the Potency result in [1], in assay [2], in assay [7], in assay [9], in assay [11] and in [13] was “inactive” throughout. Further, in [14], the Potency result is “inactive”. Further, the Potency in assay [3] was 48.5 µM (active) and 33.5 µM (active); in assay [4] it was 42.2 µM (active) and 54.9 µM (active); in assay [5], 54.9 µM (active) and inactive; in assay [6], 52.7 µM (active) and 27.3 µM (active) and 26.6 µM (active); in assay [8] it was 59.1 µM (active) and 38.5 µM (active); in assay [10], 61.1 µM (active). In assay [15], the Potency is 3.06 µM (active) and 3.17 µM (active) and 3.47 µM (active). Moreover, in [12], the max activation was -17% (inactive).

Turning to `CC(C)(C)CC(C)(C)c1ccc(Nc2ccc(C(C)(C)CC(C)(C)C)cc2)cc1`, the activity change, negative = cytotoxicity in [1] was 1.15% [at 8.39 µM] (inactive); in assay [3], -7.66% [at 8.39 µM] (inactive); in assay [16], 8.24% [at 8.39 µM] (inactive); in assay [5], 1.44% [at 6.97 µM] (inactive); in [6], 1.07% [at 8.39 µM] (inactive); in [8] it was 5.88% [at 8.39 µM] (inactive). Further, the activity change, negative = cytotoxicity in assay [10] was 3.23% [at 8.39 µM] (inactive). For the same compound, the activation in assay [2] was -0.254% [at 8.39 µM] (inactive); in assay [17], 1.28% [at 6.97 µM] (inactive); in assay [19] it was -0.0029% [at 5.23 µM] (inactive); in assay [11], 4.4% [at 8.39 µM] (inactive). Besides, in [4], the viability change, negative = cytotoxic is 15.5% [at 6.97 µM] (inactive). In addition, the activity, negative = inhibition in assay [18] was -2.04% [at 4.65 µM] (inactive). Further, the caspase activation in [7] was 1.74% [at 8.39 µM] (inactive).

Regarding `CCC(C)n1ncn(-c2ccc(N3CCN(c4ccc(OC[C@H]5CO[C@](Cn6cncn6)(c6ccc(Cl)cc6Cl)O5)cc4)CC3)cc2)c1=O` (stereo partly specified), the Potency entry in [1], in assay [2], in assay [20], in [4], in [5] and in [17] was “inactive” in each case. Moreover, the Potency result in assay [18], in assay [7], in assay [9], in assay [10] and in [15] was “inactive” throughout. In addition, the result in assay [19] was inactive. Besides, the Potency in [8] is 5.96 µM (active); in assay [11] it was 2.98 µM (active).

As to `O=C1CCCCCCCCCCCCCCCO1`, the Potency result in assay [1], in [2], in assay [3], in assay [16], in assay [4] and in [5] was “inactive” each time. In addition, the Potency result in assay [17], in [18], in assay [6], in [7], in assay [8] and in assay [9] was “inactive” in each case. Moreover, the Potency entry in assay [10], in assay [11] and in [15] was “inactive” each time. In [19], the outcome was inactive.

For the compound `CCCCCCCC`, the Potency result in assay [1], in [2], in [20], in assay [5], in assay [17] and in [18] was “inactive” each time. Besides, the Potency result in assay [6], in assay [7], in [8], in assay [9], in assay [10] and in [11] was “inactive” throughout. The call in assay [19] was inactive.

In the case of `O=S(=O)(O)c1ccc(N=Nc2c(O)ccc3ccccc23)cc1`, the Potency in assay [1] was 27.3 µM (active); in assay [3] it was 8.63 µM (active); in assay [16], 7.7 µM (active); in assay [6], 27.3 µM (active); in assay [8] it was 30.6 µM (active); in [15], 35.6 µM (active). For the same compound, the Potency entry in [2], in [4], in assay [5], in [17], in assay [18] and in assay [7] was “inactive” in each case. Further, the Potency result in assay [9] is “inactive”. Further, the compound was classed as inactive in [19].

With `CC(=O)Oc1cc2c(s1)CCN(C(C(=O)C1CC1)c1ccccc1F)C2` (stereo unspecified), the Potency result in [1], in [2], in assay [3], in [16], in assay [4] and in assay [5] was “inactive” each time. In addition, the Potency entry in [17], in [18], in assay [6], in assay [7], in assay [8] and in assay [10] was “inactive” throughout. Moreover, the result in assay [19] was inactive. For the same compound, the figures for the Potency in assay [11] and in assay [15] were 26.6 µM (active) and 8.71 µM (active), respectively.
